Earlier results on 28 compounds are cited in PubChem BioAssay AID977608.

This data set can be described thus: protein-ligand inhibition affinities from structures – PDB-derived complexes (AID 977608).

The campaign covered roughly 4,300 compounds. About 4,300 (100%) were called active. The limit is not given here; nearly all actives have IC50 up to about 1400 µM. The set was probably picked from earlier hits. Some of the results follow.

For the compound `O=C(CS)NCCCCCC(=O)Nc1ccccc1`, the 50% inhibitory concentration (IC50) (literature IC50, protein: Schistosoma mansoni histone deacetylase 8, HDAC8, PDB entry 4cqf) was 50 µM (active). Consider `C[C@@H](O)[C@H](NC(=O)Cc1cc(Cl)cc(Cl)c1)C(=O)NCC(=O)NCC=N`, for which, where the note is “literature IC50, protein: Protease AVP8, PDB entry 4piq”, the half-maximal inhibitory concentration (IC50) is 0.08 µM (active). Consider `CC(=O)Nc1cccc(C2=CC(C)N(O)c3ccccc32)c1` (stereo not given), for which the IC50 (literature IC50, protein: Bromodomain-containing protein 4, PDB entry 4meo) was 250 µM (active). Regarding `N=C1C(NS(=O)(=O)c2ccccc2)C(=O)NC(=O)N1Cc1ccccc1` (stereo not given), the half-maximal inhibitory concentration (IC50) is 1.32 µM (active) (literature IC50, protein: Glucose-1-phosphate thymidylyltransferase (RmlA), PDB entry 3zlk) and 1.32 µM (active) (literature IC50, protein: Glucose-1-phosphate thymidylyltransferase (RmlA), PDB entry 4ASP). For the compound `C/C(=C\Cc1c(O)c(Cl)c(C)c(C=O)c1O)CC/C=C(\C)[C@H](C)O`, the IC50 (literature IC50, protein: Alternative oxidase, mitochondrial, PDB entry 3vva) is 0.00048 µM (active).

With `CCc1nc(N)nc(N)c1-c1ccc(NCc2cc(F)cc(F)c2)cc1`, where the note is “literature IC50, protein: human Renin, PDB entry 2g24”, the half-maximal inhibitory concentration (IC50) was 4 µM (active). Consider `N#Cc1csc(NC(=O)CN2C(=O)CCc3ccccc32)c1-c1ncn[nH]1`, for which, where the note is “literature IC50, protein: Mitogen-activated protein kinase 10, PDB entry 3rtp”, the IC50 was 0.007 µM (active). In the case of H-HVAVENAL-OH, where the note is “literature IC50, protein: HLA class I histocompatibility antigen, B-39 alpha chain, PDB entry 4o2f”, the half-maximal inhibitory concentration (IC50) was 0.387 µM (active). In the case of `CC(C)C[C@H](NC(=O)[C@H](C)NC(=O)[C@H](CC(N)=O)NC(=O)[C@H](CCC(=O)O)NC(=O)[C@@H](NC(=O)[C@H](C)NC(=O)[C@@H](NC(=O)[C@H](Cc1cnc[nH]1)NC(=O)[C@@H](N)CO)C(C)C)C(C)C)C(=O)O`, where the note is “literature IC50, protein: HLA class I histocompatibility antigen, B-39 alpha chain, PDB entry 4o2e”, the IC50 is 0.01 µM (active). Regarding `O=C(CC[C@H](NC(=O)c1ccc(C#Cc2ccccc2)cc1)C(=O)NO)NCCCO`, under “literature IC50, protein: UDP-3-O-[3-hydroxymyristoyl] N-acetylglucosamine deacetylase, PDB entry 4j3d”, the IC50 was 0.0053 µM (active). On to `CCCCn1c(-c2c(C)ccc3[nH]ncc23)c[n+]2c3c(=O)[nH]c(=O)n(C)c3[nH]c12`, for which, where the note is “literature IC50, protein: EPH receptor A3, PDB entry 4gk4”, the IC50 was 0.014 µM (active). Regarding H-AAAAAAA-OH, under “literature IC50, protein: Insulin-degrading enzyme(IDE), PDB entry 2jbu”, the IC50 is 400 µM (active). On to `COc1ccc2c(c1)C1=NN(C(=O)CO)[C@H](c3ccc(OC(F)(F)F)c(F)c3)[C@@H]1CC2`, for which, where the note is “literature IC50, protein: Receptor-interacting serine/threonine-protein kinase 1 (C34A, C127A, C233A, C240A mutation), PDB entry 4iti”, the 50% inhibitory concentration (IC50) is 0.44 µM (active).

For `O=C(O)/C(S)=C/c1c(Cl)ccc(Cl)c1Cl`, the 50% inhibitory concentration (IC50) (literature IC50, protein: Beta-lactamase 2 BcII MBL, PDB entry 4tyt) is 0.02 µM (active). As for `CC(C)C[C@H](C[P+](O)(O)[C@@H](N)CCc1ccccc1)C(=O)N[C@@H](Cc1c[nH]c2ccccc12)C(N)=O`, the IC50 (literature IC50, protein: Endoplasmic reticulum aminopeptidase 2, PDB entry 4jbs) was 0.011 µM (active). With `O=C1NCc2ccc(Cl)cc21`, the concentration for half-maximal inhibition (IC50) (literature IC50, protein: Chymase, PDB entry 4k5z) is 1000 µM (active). For `O=C(c1ccc(O)cc1)N1CCOCC1`, under “literature IC50, protein: Heat shock protein HSP 90-alpha, PDB entry 4egh”, the IC50 is 550 µM (active). As to `N=Cc1ncc(C(=O)NCc2ccccc2)cn1`, for the setting “literature IC50, protein: Protease AVP2, PDB entry 4pid”, the half-inhibitory concentration (IC50) is 24 µM (active). In the case of `CCOC(=O)COc1cccc(C(=O)c2nonc2N)c1`, the 50% inhibitory concentration (IC50) (literature IC50, protein: Adenylate cyclase type 10 hsolAC, PDB entry 4oyb) is 1.6 µM (active).

For `COc1cccc(C(=O)c2nonc2N)c1`, for the setting “literature IC50, protein: Adenylate cyclase type 10 hsolAC, PDB entry 4oym”, the IC50 is 11 µM (active). Turning to `Nc1nonc1C(=O)c1ccccc1`, the IC50 (literature IC50, protein: Adenylate cyclase type 10 hsolAC, PDB entry 4oyi) was 19 µM (active). As for `Nc1nonc1C(=O)c1cccc(OCc2nc3ccccc3[nH]2)c1`, the IC50 (literature IC50, protein: Adenylate cyclase type 10 hsolAC, PDB entry 4oya) was 0.36 µM (active).

For `CCCCn1cc[n+](CC(O)([P+](O)(O)O)[P+](O)(O)O)c1`, the concentration for half-maximal inhibition (IC50) (literature IC50, protein: Farnesyl pyrophosphate synthase, PDB entry 4ga3) is 0.03 µM (active). Consider `CCCCCCCCCCCCCCCn1cc[n+](CC([P+](O)(O)O)[P+](O)(O)O)c1`, for which the IC50 is 0.26 µM (active) (literature IC50, protein: Squalene synthase, HsSQS, PDB entry 3wcl) and 0.14 µM (active) (literature IC50, protein: Squalene synthase, TcSQS, PDB entry 3wcg). On to `CCCCCCCCCCCCCCCn1cc[n+](CC(O)([P+](O)(O)O)[P+](O)(O)O)c1`, for which the IC50 (literature IC50, protein: Squalene synthase, HsSQS, PDB entry 3wci) is 0.27 µM (active). `COc1cnc2[nH]cc(Cc3ccc(NCc4ccc(C(F)(F)F)cc4)nc3)c2c1`: the IC50 (literature IC50, protein: Macrophage colony-stimulating factor 1 receptor (C667T, C830S, C907T mutation), PDB entry 4hw7) was 0.062 µM (active).

In the case of `FC(F)(F)c1ccc(CNc2ccc(Cc3c[nH]c4ncccc34)cn2)cc1`, under “literature IC50, protein: Mast/stem cell growth factor receptor Kit, PDB entry 4hvs”, the IC50 is 0.016 µM (active). As for `S=CNc1ccc2oc(C3=NCCN3)cc2c1`, where the note is “literature IC50, protein: Chitinase A(W275G mutant), PDB entry 3as3”, the IC50 is 160 µM (active).

In general, IC50 refers to the concentration that inhibits the measured activity by half.
